Data: PMC4336329 (PLoS ONE, 2015)
Among all 310,000 compounds or so, about 14,000 (4.5%) showed an effect of 50% or more. The effect is printed as a negative number. This is one part of a sample in which strong results are shown more often than they occur.

Target: human ether-à-go-go-related gene (hERG) potassium channel (human, UniProt Q12809)
Assay: primary screen, population patch clamp on CHO cells stably expressing hERG; higher = less effect of the substance
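Note: peak tail current of the secondary pulse compared with the same well before compound.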

human ether-à-go-go-related gene (hERG) potassium channel, sequence (Q12809 whole entry, looked up): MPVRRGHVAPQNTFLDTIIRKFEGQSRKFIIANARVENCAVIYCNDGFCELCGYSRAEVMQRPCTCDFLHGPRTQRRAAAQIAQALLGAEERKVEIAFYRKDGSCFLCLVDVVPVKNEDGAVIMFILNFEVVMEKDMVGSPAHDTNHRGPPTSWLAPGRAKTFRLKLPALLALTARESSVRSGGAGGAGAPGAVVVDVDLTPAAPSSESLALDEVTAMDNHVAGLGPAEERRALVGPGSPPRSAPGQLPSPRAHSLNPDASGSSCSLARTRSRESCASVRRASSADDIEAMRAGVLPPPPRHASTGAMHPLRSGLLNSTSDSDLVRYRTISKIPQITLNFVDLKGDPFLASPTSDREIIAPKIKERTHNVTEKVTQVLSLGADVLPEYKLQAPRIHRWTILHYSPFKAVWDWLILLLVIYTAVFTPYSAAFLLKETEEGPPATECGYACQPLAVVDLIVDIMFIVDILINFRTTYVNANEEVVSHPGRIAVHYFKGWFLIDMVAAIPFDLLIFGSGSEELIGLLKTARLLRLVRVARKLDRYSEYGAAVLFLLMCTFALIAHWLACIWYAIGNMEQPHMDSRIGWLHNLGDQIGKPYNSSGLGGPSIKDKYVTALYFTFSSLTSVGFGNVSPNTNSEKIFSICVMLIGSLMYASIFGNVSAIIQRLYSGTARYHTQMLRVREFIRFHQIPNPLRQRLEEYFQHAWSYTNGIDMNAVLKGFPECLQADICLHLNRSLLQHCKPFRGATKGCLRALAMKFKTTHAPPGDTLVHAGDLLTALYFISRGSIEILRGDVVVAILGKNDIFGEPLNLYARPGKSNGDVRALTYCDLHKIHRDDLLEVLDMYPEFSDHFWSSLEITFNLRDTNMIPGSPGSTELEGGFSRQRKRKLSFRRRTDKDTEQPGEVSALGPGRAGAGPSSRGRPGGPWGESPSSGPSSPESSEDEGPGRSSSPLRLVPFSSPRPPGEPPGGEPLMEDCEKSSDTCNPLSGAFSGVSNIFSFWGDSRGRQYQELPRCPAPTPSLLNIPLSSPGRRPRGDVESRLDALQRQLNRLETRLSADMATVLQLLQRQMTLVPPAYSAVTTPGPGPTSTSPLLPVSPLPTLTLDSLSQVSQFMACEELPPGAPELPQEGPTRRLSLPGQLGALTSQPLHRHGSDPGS

Going from Cc1ccc(SCC(=O)OCC(=O)N(CC(C)C)C2CCS(=O)(=O)C2)cc1C (centres unmarked) to CN(C(=O)COC(=O)C1c2ccccc2Oc2ccccc21)C1CCS(=O)(=O)C1 (centres unmarked), the “hERG current change (%, negative = inhibition) at 10uM” value rises from -4.29% to 4.56%.

First: CCc1cc(C(c2ccccn2)N2CCN(C)CC2)c(NC(=O)c2ccccc2)s1 (centres unmarked)
Second: CCc1cc(C(c2ccncc2)N2CCN(C)CC2)c(NC(=O)c2ccccc2)s1 (centres unmarked)
The “hERG current change (%, negative = inhibition) at 10uM” value of the first is lower: -59.1% for the first, -40.2% for the second.

First: Cc1sc(NC(=O)c2ccccc2)c(C(c2ccccn2)N2CCN(CCO)CC2)c1C (centres unmarked)
Second: CCN1CCN(C(c2ccccn2)c2c(NC(=O)c3ccccc3)sc(C)c2C)CC1 (centres unmarked)
The “hERG current change (%, negative = inhibition) at 10uM” value of the first is higher: -53.7% for the first, -59.8% for the second.

Going from CCOc1ccc(C(c2c(NC(=O)c3ccccc3)sc(C)c2C)N2CCN(CCO)CC2)cc1 (centres unmarked) to Cc1sc(NC(=O)c2ccccc2)c(C(c2ccc(Cl)cc2)N2CCN(CCO)CC2)c1C (centres unmarked), the “hERG current change (%, negative = inhibition) at 10uM” value rises from -21.1% to -4.47%.

Compared with COc1cccc(C(c2c(NC(=O)c3ccccc3)sc(C)c2C)N2CCN(C)CC2)c1 (centres unmarked), CCc1cc(C(c2ccccc2OC)N2CCOCC2)c(NC(=O)c2ccccc2)s1 (centres unmarked) is higher in “hERG current change (%, negative = inhibition) at 10uM” value: -17.6% for the first, 21.3% for the second.

Going from CC(=O)Nc1sc2c(c1C(c1ccccn1)N1CCN(C)CC1)CCCC2 (centres unmarked) to CN1CCN(C(=O)c2ccc3c(c2)N(Cc2cccc(Cl)c2)C(=O)c2ccccc2S3=O)CC1 (centres unmarked), the “hERG current change (%, negative = inhibition) at 10uM” value falls from -12.9% to -19.5%.

First: COc1ccc(/C(C)=N/NC(=O)c2nnn(-c3nonc3N)c2-c2ccccc2)cc1
Second: COc1cccc(Nc2ccc(C(=O)O)cc2N)c1
The “hERG current change (%, negative = inhibition) at 10uM” value of the first is higher: 19.8% for the first, 11.3% for the second.

First: N#CC(c1ccccn1)c1ncc(C(F)(F)F)cc1Cl (centres unmarked)
Second: Cc1cnc(C(=O)N2CCCC(C(=O)c3ccc(C(F)(F)F)cc3)C2)cn1 (centres unmarked)
The “hERG current change (%, negative = inhibition) at 10uM” value of the first is higher: 23.5% for the first, -17.7% for the second.

First: Cc1cccc(Cn2c(C(=O)OC(C)C)cc3c2ccn3C)c1
Second: Cc1cccc(CN2CCCC(C(=O)c3cccc(OC(C)C)c3)C2)n1 (centres unmarked)
The “hERG current change (%, negative = inhibition) at 10uM” value of the first is higher: 6.07% for the first, -40% for the second.

First: S=c1[nH]nc(COc2ccc(Cl)cc2)n1C1CCCCC1
Second: CC(C)(C)c1ccc(-c2n[nH]c(=S)n2C2CCCC2)cc1
The “hERG current change (%, negative = inhibition) at 10uM” value of the first is higher: 14.3% for the first, 4.01% for the second.

First: Cc1cc(NC(=O)COC(=O)[C@@H](NS(=O)(=O)c2ccccc2)C(C)C)no1
Second: COc1ccc(S(=O)(=O)NC(C)C(=O)NCc2ccncc2)cc1OC (centres unmarked)
The “hERG current change (%, negative = inhibition) at 10uM” value of the first is lower: -7.67% for the first, 15.7% for the second.

Compared with Cc1c([C@H]2[C@@H](CC#N)C2(C)C)c2ccccc2n1C, CCc1c(C)c(C#N)c2nc3ccccc3n2c1NCc1ccco1 is lower in “hERG current change (%, negative = inhibition) at 10uM” value: -10.4% for the first, -35.4% for the second.

Going from Clc1ccc(-c2nc(NCCN3CCOCC3)c3ccccc3n2)cc1 to Clc1ccc(-c2nnc(NCCN3CCCC3)c3ccccc23)cc1, the “hERG current change (%, negative = inhibition) at 10uM” value falls from -15.6% to -71.3%.

Compared with Clc1ccc(-c2nnc(NCc3ccccc3)c3ccccc23)cc1, O=c1c(-c2nnc(SCc3ccc(Cl)cc3)o2)cccn1Cc1ccccc1 is lower in “hERG current change (%, negative = inhibition) at 10uM” value: -13.3% for the first, -46.2% for the second.

Compared with O=C(Nc1cccc(Cl)c1)OCc1cncs1, Cc1ccc(C(=O)Nc2ccc3c(c2)OCO3)cc1Cl is higher in “hERG current change (%, negative = inhibition) at 10uM” value: -2.42% for the first, 19.7% for the second.

First: O=c1c(-c2nnc(SCc3ccc(Cl)cc3Cl)o2)cccn1Cc1ccccc1
Second: O=c1c(-c2nnc(SCc3ccc(Cl)c(Cl)c3)o2)cccn1Cc1ccccc1
The “hERG current change (%, negative = inhibition) at 10uM” value of the first is lower: -62.5% for the first, 1.6% for the second.

First: Cc1ccc(NC(=O)C(CC(C)C)NC(=O)C2CCC(C)CC2)nc1 (centres unmarked)
Second: CCOC(=O)C1CCN(C(=O)c2ccc(NC(=O)C3CCCO3)cc2)CC1 (centres unmarked)
The “hERG current change (%, negative = inhibition) at 10uM” value of the first is higher: -6.68% for the first, -9.35% for the second.

Compared with CCCc1cc(=O)[nH]c(SCC(=O)Nc2c(C)cccc2C)n1, Cc1cccc(C)c1NC(=O)CSc1nnc(-c2ccco2)n1N is lower in “hERG current change (%, negative = inhibition) at 10uM” value: 6.31% for the first, -4.1% for the second.

First: COc1cccc(C(=O)C2CCCN(CC3=Cc4cc(OC)ccc4OC3)C2)c1 (centres unmarked)
Second: COc1cccc(C(=O)C2CCCN(Cc3cccc(C)n3)C2)c1 (centres unmarked)
The “hERG current change (%, negative = inhibition) at 10uM” value of the first is lower: -56.6% for the first, -53.4% for the second.

Compared with COc1ccc2cc(C(=O)C3CCCN(Cc4cccc(C)n4)C3)ccc2c1 (centres unmarked), COc1ccc2cc(C(=O)C3CCCN(Cc4ccccn4)C3)ccc2c1 (centres unmarked) is higher in “hERG current change (%, negative = inhibition) at 10uM” value: -66.5% for the first, -66.2% for the second.

Going from COc1c(C)cc(C(=O)C2CCCN(Cc3cccc(C)n3)C2)cc1C (centres unmarked) to COc1ccc(C(=O)C2CCCN(Cc3cccc(C)n3)C2)c(OC)c1 (centres unmarked), the “hERG current change (%, negative = inhibition) at 10uM” value falls from -48.7% to -76.2%.

First: COc1ccc(C(=O)C2CCCN(Cc3ccccn3)C2)c(OC)c1 (centres unmarked)
Second: COc1ccc(C(=O)C2CCCN(Cc3ccon3)C2)c(OC)c1 (centres unmarked)
The “hERG current change (%, negative = inhibition) at 10uM” value of the first is lower: -55.7% for the first, -53.9% for the second.

Compared with CC(=O)Nc1ccc(N/C=C/C(=O)c2ccco2)cc1, CC(=O)Nc1ccc(CN2CCCC(C(=O)c3cccc(C(F)(F)F)c3)C2)cc1 (centres unmarked) is lower in “hERG current change (%, negative = inhibition) at 10uM” value: 1.94% for the first, -20.7% for the second.

First: Cn1nc(C(=O)Nc2nc3ccc(S(C)(=O)=O)cc3s2)ccc1=O
Second: CC1Sc2ccc(S(=O)(=O)N3CCN(c4cccc(Cl)c4)CC3)cc2NC1=O (centres unmarked)
The “hERG current change (%, negative = inhibition) at 10uM” value of the first is lower: -20.7% for the first, 9.32% for the second.

First: O=C(/C=C/N1CCN(Cc2ccccc2)CC1)C(F)(F)F
Second: CC(=O)Nc1ccc(CN2CCCC(C(=O)c3ccc(C(F)(F)F)cc3)C2)cc1 (centres unmarked)
The “hERG current change (%, negative = inhibition) at 10uM” value of the first is higher: 4.36% for the first, -77.3% for the second.

Compared with Cc1nn(-c2ccccc2)c(Oc2ccccc2)c1C=O, NC(=O)c1nc(C(=O)N2CCN(c3ccccc3)CC2)c2ccccc2n1 is higher in “hERG current change (%, negative = inhibition) at 10uM” value: -6.92% for the first, 2.14% for the second.

First: Cc1ccc([N+](=O)[O-])cc1N(CC(=O)N1CCCCC1)S(C)(=O)=O
Second: CC(C)C(CC(=O)N1CCCCC1)C1CCOC(C)(C)C1 (centres unmarked)
The “hERG current change (%, negative = inhibition) at 10uM” value of the first is higher: 12.2% for the first, -2.24% for the second.

First: Cn1cccc1Cc1nnc(SCC(=O)Nc2cccc(F)c2)n1CCc1ccccc1
Second: Cc1ccccc1NC(=O)CSc1nnc(-c2ccco2)n1N
The “hERG current change (%, negative = inhibition) at 10uM” value of the first is lower: -20.3% for the first, 4.14% for the second.

Compared with Cl.NCCOc1ccccc1-c1ccccc1, CCCCN1CC(=O)N2[C@H]3c4ccccc4OC[C@@H]3[C@H](c3ccccc3)[C@]2(C)C1=O is lower in “hERG current change (%, negative = inhibition) at 10uM” value: -11.1% for the first, -19.9% for the second.

First: CSc1ccc(CNC2CN3CCC2CC3)cc1.Cl (centres unmarked)
Second: CCNC(=O)N1CCCC(C(=O)c2ccc(C(F)(F)F)cc2)C1 (centres unmarked)
The “hERG current change (%, negative = inhibition) at 10uM” value of the first is higher: -10.7% for the first, -23.4% for the second.

Going from C[C@@H]1CCC2[C@](C)(CO)[C@@H](O)CC[C@]2(C)[C@@]12CCC(CO)(CCO)O2 (some centres unmarked) to CCOc1ccc(C(=O)COC(=O)CN2C(=O)NC3(CCCCC3C)C2=O)cc1 (centres unmarked), the “hERG current change (%, negative = inhibition) at 10uM” value falls from 26.8% to -42.7%.

Going from O=C1CN(C(=O)COc2ccc(F)cc2Br)c2ccccc2N1 to CCN(CC(=O)Nc1c(F)cccc1F)C(=O)c1n[nH]c2ccccc12, the “hERG current change (%, negative = inhibition) at 10uM” value rises from -29.9% to 10.4%.

Going from O=C(O)c1ccc2c(=O)n3cc(C(=O)c4ccccc4O)cc(Cl)c3nc2c1 to COc1ccc2cc(C(=O)C3CCCN(C(=O)CCc4ccccn4)C3)ccc2c1 (centres unmarked), the “hERG current change (%, negative = inhibition) at 10uM” value falls from 1.38% to -45.2%.

First: COc1cccc(C(=O)C2CCCN(Cc3ccon3)C2)c1 (centres unmarked)
Second: COc1cccc(C(=O)C2CCCN(Cc3ccccn3)C2)c1 (centres unmarked)
The “hERG current change (%, negative = inhibition) at 10uM” value of the first is higher: 8.72% for the first, -26% for the second.

Compared with COc1ccc(C(=O)C2CCCN(Cc3ccon3)C2)cc1OC (centres unmarked), CC(C)(C)c1ccc(C(=O)C2CCCN(Cc3ccon3)C2)cc1 (centres unmarked) is lower in “hERG current change (%, negative = inhibition) at 10uM” value: 11.2% for the first, -1.45% for the second.

Going from COc1ccc(C(=O)C2CCCN(Cc3sc(N4CCCC4)nc3Cl)C2)c(OC)c1 (centres unmarked) to Cc1cccc(CN2CCCC(C(=O)c3ccc(C(F)(F)F)cc3)C2)n1 (centres unmarked), the “hERG current change (%, negative = inhibition) at 10uM” value falls from -49.7% to -68.2%.

Compared with Cc1ccc(OCCN2CCN(C(=O)CCC(=O)Nc3nnc(C)s3)CC2)cc1, Cc1cccc(NC(=O)CSc2nnc(CNC(=O)c3ccco3)n2C)c1C is lower in “hERG current change (%, negative = inhibition) at 10uM” value: -7.69% for the first, -17.3% for the second.

Compared with Nc1nc(SC2c3cccc4cccc(c34)C2NS(=O)(=O)c2ccccc2)n[nH]1 (centres unmarked), Cc1ccccc1NC(=O)CSc1n[nH]c(-c2ccco2)n1 is higher in “hERG current change (%, negative = inhibition) at 10uM” value: 5.88% for the first, 10.1% for the second.

Compared with Cc1nc2ccc(C(=O)O)cc2c2c1CC(C)S2 (centres unmarked), Cc1[nH]n2c(=O)cc(C(C)C)nc2c1-c1ccccc1 is higher in “hERG current change (%, negative = inhibition) at 10uM” value: -16% for the first, -12.1% for the second.

Compared with CCOC(=O)c1c(C)[nH]c(C)c1C(=O)COC(=O)C1CCCN1S(=O)(=O)c1ccccc1F (centres unmarked), Cc1cccc(C)c1NC(=O)CSc1nc(-c2ccco2)cc(C(F)(F)F)n1 is higher in “hERG current change (%, negative = inhibition) at 10uM” value: -2.63% for the first, 4.77% for the second.

Compared with CCOc1ccc(NC(=S)NC(=O)c2cncc(Br)c2)cc1, Cc1cccc(NC(=O)CSc2nnc(-c3ccco3)o2)c1C is lower in “hERG current change (%, negative = inhibition) at 10uM” value: 10.1% for the first, -4.42% for the second.

Compared with Cc1cccc(C)c1NC(=O)CSc1nnc(-c2ccco2)c(-c2ccco2)n1, Cc1cccc(NC(=O)CSc2nnc(-c3ccco3)c(-c3ccco3)n2)c1C is higher in “hERG current change (%, negative = inhibition) at 10uM” value: -67.1% for the first, -66.4% for the second.

Compared with Cc1ccccc1NC(=O)CSc1nnc(-c2ccco2)c(-c2ccco2)n1, Clc1ccc(CSc2ccc(-c3ccccn3)nn2)cc1 is higher in “hERG current change (%, negative = inhibition) at 10uM” value: -53.9% for the first, -2.04% for the second.
